From PubChem BioAssay AID2284333 (EPA ToxCast) come the findings set out here.

Records with an inconclusive call do not appear. Active and inactive are the calls of the source. How the source made its calls: active means hit-call score of the fitted dose curve at least 0.9, where 1 is the maximum; inconclusive means response in the unintended direction; inactive means score below 0.9.

rainbow trout Glucocorticoid Receptor (GR), nr3c1 (gene 100136786), sequence (P49843 whole entry, looked up): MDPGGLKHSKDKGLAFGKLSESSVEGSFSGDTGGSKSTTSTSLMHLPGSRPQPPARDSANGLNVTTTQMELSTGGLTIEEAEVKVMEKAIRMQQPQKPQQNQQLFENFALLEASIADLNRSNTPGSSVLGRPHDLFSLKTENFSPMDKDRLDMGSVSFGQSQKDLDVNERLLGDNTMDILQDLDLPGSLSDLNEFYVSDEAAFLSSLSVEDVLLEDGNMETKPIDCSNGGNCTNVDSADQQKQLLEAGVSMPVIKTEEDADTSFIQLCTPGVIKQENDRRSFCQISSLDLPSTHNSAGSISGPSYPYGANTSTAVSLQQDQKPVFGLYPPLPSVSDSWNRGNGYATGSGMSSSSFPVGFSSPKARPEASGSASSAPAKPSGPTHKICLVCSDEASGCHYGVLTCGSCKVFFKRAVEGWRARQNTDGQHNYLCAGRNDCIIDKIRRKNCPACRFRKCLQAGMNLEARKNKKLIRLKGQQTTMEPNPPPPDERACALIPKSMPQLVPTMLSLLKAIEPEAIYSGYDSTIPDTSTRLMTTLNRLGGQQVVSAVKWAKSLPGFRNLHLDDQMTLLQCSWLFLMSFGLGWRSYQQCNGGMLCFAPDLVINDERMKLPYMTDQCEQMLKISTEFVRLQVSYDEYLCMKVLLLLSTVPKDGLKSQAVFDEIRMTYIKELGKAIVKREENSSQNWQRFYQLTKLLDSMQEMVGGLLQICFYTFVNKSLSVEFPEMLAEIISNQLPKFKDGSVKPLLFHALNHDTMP

For this experiment, the target named is rainbow trout Glucocorticoid Receptor (GR), nr3c1 (gene 100136786) (UniProt P49843). Put plainly: ATG_rtGR_EcoTox2: Attagene TRANS-FACTORIAL EcoTox-2 HepG2 Assay for rainbow trout Glucocorticoid Receptor (GR). The procedure:
ATG_EcoTox2 is a cell-based, multiplexed assay created by modifying the existing Attagene TRANS-FACTORIAL system to include a panel of nuclear receptors from some or all the following species: human (Homo sapiens), african clawed frog (Xenopus laevis), rainbow trout (Oncorhynchus mykiss), japanese medaka (Oryzias latipes), and zebrafish (Danio rerio). The ECOTOX2-FACTORIAL format uses HepG2, a human liver cell line, with measurements taken at 24 hours after chemical dosing in a 24-well plate. ATG_rtGR_EcoTox2 is one of 29 assay components calculated in the ATG_EcoTox2 assay. It is designed to make measurements of mRNA induction, a form of inducible reporter, as detected with fluorescence intensity signals by Reverse transcription polymerase chain reaction (RT-PCR) and Capillary electrophoresis technology.The assay endpoint ATG_rtGR_EcoTox2 was analyzed in the positive analysis fitting direction relative to DMSO as the negative control and baseline of activity. Using a type of inducible reporter, measures of mRNA for gain-of-signal activity can be used to understand the reporter gene at the transcription factor-level as they relate to the gene for glucocorticoid receptor. Furthermore, this assay endpoint can be referred to as a primary readout, because this assay has produced multiple assay endpoints where this one serves a reporter gene function. To generalize the intended target to other relatable targets, this assay endpoint is annotated to the nuclear receptor intended target family, where the subfamily is steroidal.
Human liver HepG2 cells are transiently transfected with multiple reporter transcription units (MRTUs) in 6-well plates using FuGene 6 reagent (Roche; 3 ml FuGene/1 mg DNA). The MRTU constructs are regulated by a cis-regulating element (promoter). Each RTU expresses a GAL4-UAS that regulates the transcription of a nearby target reporter gene sequence. A major difference between the CIS and TRANS system is that in CIS activities of endogenous TFs are measured, whereas the TRANS assay evaluates changes in activities of exogenous, chimeric NR-Gal4 proteins. […] At the end of 24 hour incubation, total RNA was isolated using TriZol reagent (Invitrogen). The isolated RNA is then reverse-transcribed using oligo(dT) primer and Mo-MLV reverse transcriptase (Invitrogen) with DNAse I (Ambion) treatment for 30 min. The one-tenth of the produced cDNA was amplified by PCR using Taq DNA polymerase (Invitrogen) and two reporter sequence-specific primers. […] The fragments were purified using Qiaquick PCR columns (Qiagen), analyzed on an ABI 3130xL genetic analyzer (Applied Biosystems) with peak positions identified by using a set of X-rhodamine (ROX)-labeled MapMarker1000 molecular weight standards (BioVentures). […]
On to `O=C(O)C(F)(F)C(F)(F)C(F)(F)C(F)(F)C(F)(F)C(F)(F)C(F)(F)F`, for which the call was inactive.
`[Cl][Sn]([c]1ccccc1)([c]1ccccc1)[c]1ccccc1`: the call was inactive.
Under `CCCCOCN(C(=O)CCl)c1c(CC)cccc1CC` stands “inactive”; under `O=S(=O)(O)C(F)(F)C(F)(F)C(F)(F)C(F)(F)C(F)(F)C(F)(F)F`, “inactive”.
